Reference: PubChem BioAssay
Active and inactive are the calls of the source.

Key:
[1] = E. coli DRC41 culture turbidity changes, primary screen, E. coli filamentation inducer project, strain DRC41, OD650, 48 h (AID 1152);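 further: E. coli MC1000 strain DRC41 lacking acrAB efflux pump and sulA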; conditions: E. coli DRC41 (acrAB sulA), higher = more signal, called active from +8 up or from −8 down
[2] = small-molecule binders of probe aLefty1, primary screen, biochemical, small-molecule microarray, 635/667 nm fluorescence (AID 1153); conditions: higher = more signal;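 further: score merges spot fluorescence with signal-to-noise ratio from the scanned slide images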
[3] = PSAC antagonists in infected red cells, primary screen, cell-based, P. falciparum Indochina, OD700, 1 h (AID 1154); conditions: P. falciparum Indochina infected RBC osmotic lysis, higher = more signal, called active from +8 up or from −8 down
[4] = PSAC antagonists in infected red cells, primary screen, cell-based, P. falciparum Indochina, OD700, 2 h (AID 1155);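 further: lysis reports solute entry through the parasite surface anion channel PSAC; channel blockers reduce lysis of infected cells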; conditions: P. falciparum Indochina infected erythrocytes, osmotic lysis OD700; higher = more signal, called active from +8 up or from −8 down
[5] = osmotic lysis modulators in infected erythrocytes, primary screen, PSAC antagonist project, cell-based, P. falciparum Indochina, OD700, 3 h (AID 1156); conditions: higher = more signal, called active from +8 up or from −8 down
[6] = PSAC antagonists in infected red cells, primary screen, cell-based, P. falciparum Indochina, OD700, 18 h (AID 1157); conditions: P. falciparum Indochina infected erythrocytes, osmotic lysis OD700, 18 h; higher = more signal, called active from +8 up or from −8 down
[7] = modulators of S6 phosphorylation in cells, primary screen, cell-based, A549, cytoblot, luminescence, serum-stimulated (AID 1158); conditions: A549 phospho-S6 cytoblot, 5 h, higher = more signal;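 further: serum-stimulated A549 lung adenocarcinoma cells; signal is phosphorylated S6 detected by cytoblot immunostaining with HRP secondary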
[8] = target: NADPH oxidase 2 (Homo sapiens) (UniProt P04839); experiment: NOX2-dependent H2O2 signal modulators, primary screen, NOX inhibitor project, cell-based, HEK293-NOX2, PMA-stimulated, Amplex Red fluorescence (AID 1159); conditions: 45 min, higher = more signal, called active from +8 up or from −8 down; further: test concentration not given here
Chain of NADPH oxidase 2 (Homo sapiens) (P04839 whole entry, looked up): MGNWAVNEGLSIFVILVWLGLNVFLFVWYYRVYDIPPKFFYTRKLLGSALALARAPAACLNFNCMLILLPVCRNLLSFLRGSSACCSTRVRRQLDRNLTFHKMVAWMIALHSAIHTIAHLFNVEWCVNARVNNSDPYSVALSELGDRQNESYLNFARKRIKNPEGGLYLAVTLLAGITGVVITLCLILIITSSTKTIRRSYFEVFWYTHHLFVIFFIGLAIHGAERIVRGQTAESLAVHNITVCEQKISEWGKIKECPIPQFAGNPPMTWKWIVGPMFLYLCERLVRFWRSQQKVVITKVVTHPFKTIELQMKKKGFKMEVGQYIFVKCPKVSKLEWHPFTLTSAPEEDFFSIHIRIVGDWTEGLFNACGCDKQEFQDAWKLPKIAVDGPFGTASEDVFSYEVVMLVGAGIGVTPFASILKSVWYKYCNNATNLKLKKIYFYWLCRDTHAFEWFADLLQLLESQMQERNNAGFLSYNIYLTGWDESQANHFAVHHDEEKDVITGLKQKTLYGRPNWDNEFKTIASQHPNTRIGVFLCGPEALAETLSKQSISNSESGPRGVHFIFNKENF

[9] = target: NADPH oxidase 4 (Homo sapiens) (UniProt Q9NPH5); experiment: NOX4-dependent H2O2 signal modulators, primary screen, NOX inhibitor project, cell-based, HEK293-NOX4, tetracycline-induced, Amplex Red fluorescence (AID 1160); conditions: 45 min, higher = more signal, called active from +8 up or from −8 down
Chain of NADPH oxidase 4 (Homo sapiens) (Q9NPH5 whole entry, looked up): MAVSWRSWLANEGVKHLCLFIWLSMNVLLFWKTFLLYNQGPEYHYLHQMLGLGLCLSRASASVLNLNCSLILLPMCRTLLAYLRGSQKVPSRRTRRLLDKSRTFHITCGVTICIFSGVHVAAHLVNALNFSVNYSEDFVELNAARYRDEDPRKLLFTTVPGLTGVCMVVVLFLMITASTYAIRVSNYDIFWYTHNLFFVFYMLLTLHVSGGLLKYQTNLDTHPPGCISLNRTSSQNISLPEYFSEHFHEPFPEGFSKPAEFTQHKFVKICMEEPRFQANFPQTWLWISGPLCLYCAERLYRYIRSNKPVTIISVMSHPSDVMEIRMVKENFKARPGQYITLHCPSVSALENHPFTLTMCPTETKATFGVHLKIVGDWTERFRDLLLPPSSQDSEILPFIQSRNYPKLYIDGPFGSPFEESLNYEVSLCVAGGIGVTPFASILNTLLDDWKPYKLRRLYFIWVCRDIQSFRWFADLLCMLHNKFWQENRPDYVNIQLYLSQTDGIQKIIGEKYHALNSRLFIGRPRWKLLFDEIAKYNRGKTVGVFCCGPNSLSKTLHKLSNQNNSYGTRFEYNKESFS

[10] = target: NADPH oxidase 5 (Homo sapiens) (UniProt Q96PH1); experiment: NOX5-dependent H2O2 signal modulators, primary screen, NOX inhibitor project, cell-based, HEK293-NOX5, Amplex Red fluorescence (AID 1161); conditions: HEK293-NOX5, ionomycin, 45 min, higher = more signal
Chain of NADPH oxidase 5 (Homo sapiens) (Q96PH1 whole entry, looked up): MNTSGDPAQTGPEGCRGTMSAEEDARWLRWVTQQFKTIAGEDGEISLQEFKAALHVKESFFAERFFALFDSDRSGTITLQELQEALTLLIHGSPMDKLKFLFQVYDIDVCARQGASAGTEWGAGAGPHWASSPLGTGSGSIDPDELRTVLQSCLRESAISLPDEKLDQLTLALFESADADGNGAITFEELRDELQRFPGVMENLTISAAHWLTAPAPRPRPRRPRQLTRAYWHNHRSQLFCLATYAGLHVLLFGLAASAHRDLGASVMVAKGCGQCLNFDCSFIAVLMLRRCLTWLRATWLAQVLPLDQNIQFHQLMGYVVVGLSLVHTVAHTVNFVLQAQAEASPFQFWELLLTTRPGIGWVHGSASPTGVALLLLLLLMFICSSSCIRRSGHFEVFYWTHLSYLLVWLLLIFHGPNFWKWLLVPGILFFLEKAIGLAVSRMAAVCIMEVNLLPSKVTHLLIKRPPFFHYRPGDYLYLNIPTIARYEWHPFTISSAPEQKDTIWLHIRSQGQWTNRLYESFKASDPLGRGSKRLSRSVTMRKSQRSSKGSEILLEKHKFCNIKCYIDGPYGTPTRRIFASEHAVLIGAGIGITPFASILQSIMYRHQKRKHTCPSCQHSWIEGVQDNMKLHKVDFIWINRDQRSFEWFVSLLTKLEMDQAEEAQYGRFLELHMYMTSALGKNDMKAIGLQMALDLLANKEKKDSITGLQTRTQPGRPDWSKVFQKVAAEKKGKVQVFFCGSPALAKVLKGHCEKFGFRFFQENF

SMILES	z-score [1]	composite z-score [2]	z-score [3]	z-score [4]	z-score [5]	z-score [6]	z-score [7]	z-score [8]	z-score [9]	z-score [10]
C=CCNC(=O)[C@H]1[C@@H]2C(=O)O[C@@H](c3ccccc3)[C@@H](c3ccccc3)N2[C@@H](c2ccc(O)cc2)[C@]12C(=O)Nc1ccc(C#CCNC(N)=O)cc12	1.86 (inactive)	0.599	1.7 (inactive)	1.29 (inactive)	0.682 (inactive)	0.506 (inactive)	0.583	1.19 (inactive)	-0.188 (inactive)	0.1
COC(=O)C(CC#Cc1ccc2c(c1)[C@]1(C(=O)N2)[C@H](C(=O)N2CCCCCCC2)[C@H]2C(=O)O[C@H](c3ccccc3)[C@H](c3ccccc3)N2[C@@H]1c1ccc(O)cc1)C(=O)OC	0.752 (inactive)	0.297	0.561 (inactive)	-0.312 (inactive)	-0.221 (inactive)	-1.18 (inactive)	1.28	0.455 (inactive)	0.264 (inactive)	0.147
CCC(=O)[C@]12O[C@@]3([C@@H]4C(=O)OCC[C@@H]41)N(CC)C(C)=C(C(=O)OC)[C@@H](c1ccccc1)N3C2=O	0.362 (inactive)	-0.29	0.91 (inactive)	-0.071 (inactive)	-1.35 (inactive)	-1.08 (inactive)	0.815	1.5 (inactive)	-1.36 (inactive)	0.922
CC(C)CNC(=O)[C@@]1(C)c2ccccc2C(=O)N(Cc2ccc(OC(F)(F)F)cc2)[C@H]1c1ccc(CO)cc1	1.28 (inactive)	0.152	2.97 (inactive)	0.251 (inactive)	1.09 (inactive)	-0.0139 (inactive)	0.181	-0.201 (inactive)	0.775 (inactive)	1.01
CCOC(=O)C[C@H]1[C@H](OC(=O)Cc2ccc3c(c2)OCO3)[C@@H](NC(=O)CC(C)C)c2cc(OCCCO)ccc2N1C(=O)c1ccccc1	2.39 (inactive)	0.0698	0.4 (inactive)	-1.02 (inactive)	-0.462 (inactive)	-1.5 (inactive)	0.622	0.337 (inactive)	0.52 (inactive)	0.47
CC(C)[Si](OCCCNS(=O)(=O)c1ccc(Br)cc1)(C(C)C)C(C)C	3.27 (inactive)	-0.0236	0.869 (inactive)	0.0808 (inactive)	-3.37 (inactive)	-0.442 (inactive)	4.17	1.84 (inactive)	-0.843 (inactive)	-3.06
C=C(COC)C(=O)CC[C@H](OC(=O)c1ccccc1-c1ccccc1C(=O)O)c1cccc(OCCO)c1	0.0418 (inactive)	0.333	3.26 (inactive)	1.91 (inactive)	0.281 (inactive)	1.36 (inactive)	0.29	0.635 (inactive)	0.112 (inactive)	-2.96
O=C1OCC=C[C@H]2OC34C=CCN(Cc5ccccc5)C(=O)[C@H]3N(CCO)C(=O)[C@@H]4[C@@H]12 (stereo not given in full)	2.41 (inactive)	-0.0104	0.286 (inactive)	-0.44 (inactive)	-1.32 (inactive)	-1.34 (inactive)	0.262	1.53 (inactive)	1.18 (inactive)	1.75
Cc1ccc(S[C@]2(C(=O)NC(C)C)CC(=O)N(C3Cc4ccccc4C3)[C@@H]2c2ccc(CO)cc2)cc1	-0.415 (inactive)	-0.357	2.26 (inactive)	-0.862 (inactive)	1.04 (inactive)	-1.88 (inactive)	1.95	0.0257 (inactive)	-0.029 (inactive)	-0.927
C=C(CCCC)C(=O)CC[C@@H](OC(=O)c1cccnc1)c1cccc(OCCO)c1	0.381 (inactive)	-0.0954	26.7 (active)	13.1 (active)	1.28 (inactive)	1.14 (inactive)	-0.712	0.849 (inactive)	0.849 (inactive)	-1.41
COc1ccc([Si](C)(C)[C@H]2[C@H](CC(=O)N(CCO)Cc3ccccc3)O[C@@]3(C(=O)N(C)c4ccccc43)[C@@H]2C)cc1	1.28 (inactive)	0.106	9.01 (active)	0.781 (inactive)	-1.12 (inactive)	-0.698 (inactive)	0.342	-0.246 (inactive)	0.129 (inactive)	-2.43
C=CCC(OC(C)=O)[C@@H]1[C@@H](N(Cc2ccc(-c3cccc(C(F)(F)F)c3)o2)C(=O)Cc2ccc(F)cc2)c2cc(OCCCO)ccc2N1C(=O)c1ccc(-c2ccccc2)cc1 (stereo not given in full)	-1.01 (inactive)	-0.0489	1.23 (inactive)	-0.401 (inactive)	-0.642 (inactive)	-0.255 (inactive)	-0.0924	-0.0336 (inactive)	1.1 (inactive)	1.29
C=CC[C@]1(C(=O)O)N=C(c2ccc(OCCCO)cc2)O[C@H]1c1ccccc1N=[N+]=[N-]	1.76 (inactive)	0.0299	32.9 (active)	29.4 (active)	3.38 (inactive)	9.45 (active)	0.883	-1.53 (inactive)	0.823 (inactive)	-0.199
